Assay results published in PubChem BioAssay (NCI).
About 79,000 compounds went through this panel and 15% of them were active in at least one assay; those are over-represented in the sample as a whole. Cut-off read from the data, not from the text of the source: active = growth inhibition above about 70%; inactive = the rest.

Key:
[1] = NCI Yeast Anticancer Drug Screen. Data for the rad50 strain (AID 155);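 note: 0% = growth of vehicle-only cultures of the same strain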; conditions: S. cerevisiae rad50 strain growth inhibition; at 50.0 µM; hits give high values
How it was run: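 Inhibition values express reduced yeast growth in compound-treated cultures relative to vehicle-treated controls.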

[2] = NCI Yeast Anticancer Drug Screen. Data for the mec2-1 strain (AID 157); conditions: S. cerevisiae mec2-1 strain, at 50.0 µM, hits give high values
How it was run: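 mec2-1 yeast strain, carrying an alteration in DNA damage repair or cell cycle control, was exposed to compounds; growth inhibition was measured relative to vehicle-treated controls.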

[3] = NCI Yeast Anticancer Drug Screen. Data for the sgs1 mgt1 strain (AID 161);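 note: 0% = growth of cultures given vehicle only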; conditions: S. cerevisiae sgs1 mgt1 strain, at 50.0 µM, hits give high values
How it was run: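 Compounds are added to genetically altered yeast, and growth is compared with cultures given vehicle alone to give percent inhibition.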

[4] = NCI Yeast Anticancer Drug Screen. Data for the cln2 rad14 strain (AID 165);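 note: 0% = growth equal to vehicle treated cultures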; conditions: S. cerevisiae cln2 rad14 strain, at 50.0 µM, hits give high values
How it was run: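 Yeast carrying cln2 and rad14 alterations (cell cycle control and DNA damage repair) were exposed to compounds. Growth inhibition was measured against vehicle-treated controls.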

[5] = NCI Yeast Anticancer Drug Screen. Data for the bub3 strain (AID 167); conditions: S. cerevisiae bub3 mutant strain, at 50.0 µM, hits give high values
How it was run: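 Steps: expose the mutant yeast strain to compound; grow alongside vehicle-treated cultures; measure growth; express inhibition against the vehicle cultures.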

[6] = NCI Yeast Anticancer Drug Screen. Data for the mlh1 rad18 strain (AID 175); conditions: S. cerevisiae mlh1 rad18 strain growth inhibition; at 50.0 µM; hits give high values
How it was run: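 Growth inhibition of the yeast strain was measured after compound exposure and expressed relative to vehicle-treated controls. The strain carries defined defects in DNA damage repair.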

Measured: growth inhibition

Cc1ccc2cccc3c2c1CC1(C3=O)S(=O)(=O)OCCOS1(=O)=O
inactive: [1] 9.2% | [2] 4.45% | [3] 20.1% | [4] 14.7% | [5] 39% | [6] -2.3%

C1CCN(c2nn[nH]n2)CC1
inactive: [1] 4.05% | [2] -2% | [3] 3.75% | [4] -10.3% | [5] 12.4% | [6] 0.4%

CCOc1ccc(NC(=O)CC2SC(=Nc3ccc(C)cc3)NC2=O)cc1 (stereo unspecified)
inactive: [1] -12.7% | [2] -38.5% | [3] -5.3% | [4] 4.35% | [5] -31.9% | [6] -38%

CC(=O)N(/C=C\C1=[N+](C)CCS1)c1ccccc1
inactive: [1] 10.2% | [2] -10.4% | [3] 20.4% | [4] 18.9% | [5] 18.1% | [6] 12.7%

CCc1ccccc1NC(=O)COc1ccc(Cl)cc1
inactive: [1] 5.7% | [2] 29.2% | [3] 18.8% | [4] 0.45% | [5] 34.2% | [6] 1.1%

Cn1cnc2c(=O)[nH]cnc21
inactive: [1] 12.9% | [2] -12.7% | [3] -2.4% | [4] -4.8% | [5] 14.7% | [6] -8.5%

O=[N+]([O-])c1ccc2oc3cccnc3c2c1
inactive: [1] 28.6% | [2] -2.8% | [3] -2.65% | [4] -14.1% | [5] 1.3% | [6] 12.8%

COc1cccc2c1oc(=O)c1ccccc12
inactive: [1] 9.55% | [2] -6.75% | [3] -19.6% | [4] -66.8% | [5] -2.35% | [6] -5.85%

CC(O)C(=O)N1CCOCC1 (stereo unspecified)
inactive: [1] 3.5% | [2] -3.65% | [3] -0.7% | [4] -24.9% | [5] 4.25% | [6] -23.3%

O=[N+]([O-])c1ccc(N/N=C(/c2ccc(Cl)cc2)c2ccccc2Cl)c([N+](=O)[O-])c1
inactive: [1] -15.8% | [2] 1.2% | [3] -6.25% | [4] -16.8% | [5] 3.35% | [6] 21.4%

Cc1cc2[nH]c3c(C#N)c(O)c(C(C)C)c(=O)n3c2cc1C
inactive: [1] -1.05% | [2] 7.8% | [3] 11.6% | [4] 1.35% | [5] 10.8% | [6] 11.2%

CC(=O)c1cccc(NC(=O)C(=O)C(C2OC(=O)c3ccccc32)[N+](=O)[O-])c1 (stereo unspecified)
inactive: [1] 5.45% | [2] 11.6% | [3] 17.6% | [4] 11.4% | [5] 3.2% | [6] 8.5%

C/C(CC(=O)Nc1ccc([N+](=O)[O-])cc1)=N/N=C(N)N
inactive: [1] -4.25% | [2] -16% | [3] -8.6% | [4] 17.1% | [5] -10.8% | [6] 2.6%

COC(=O)C1(C)CCCC2(C)c3cc(OC)ccc3C(=O)C(Cl)C12 (stereo unspecified)
inactive: [1] 7.8% | [2] 0.15% | [3] 6.45% | [4] -13.8% | [5] 26.4% | [6] 5.7%

COc1cc(NCCN2CCOCC2)c([N+](=O)[O-])cc1OC
inactive: [1] 22.3% | [2] 12.1% | [3] 8.25% | [4] 2.6% | [5] -0.65% | [6] 8.15%

OCc1ccncc1
inactive: [1] -5.85% | [2] -13.2% | [3] -9.65% | [4] -47.4% | [5] 10.4% | [6] -2.05%

O=C(c1ccc(F)cc1)c1ccc2ccccc2c1
inactive: [1] 8.75% | [2] -1.3% | [3] -3.35% | [4] 10.7% | [5] 2% | [6] 5%

c1ccc2sc(-c3nc4ccccc4s3)nc2c1
inactive: [1] 26.3% | [2] 11.7% | [3] 5.55% | [4] -21.7% | [5] 8.3% | [6] 12.4%

COc1ccc(Nc2nc3c(N)cc(C(F)(F)F)cc3nc2-c2ccccc2)cc1OC
inactive: [1] 0.5% | [2] 0.95% | [3] -22.6% | [4] -6.8% | [5] -18.6% | [6] -7.1%

Cc1ccc(C(=O)N(Cc2ccccc2)Cc2ccccc2)cc1N=NN(C)C
inactive: [1] -44.8% | [2] -39.5% | [3] -55.6% | [4] -8.2% | [5] -31.4% | [6] -22.2%

COC(=O)C1CC(=O)N(CCCl)C1 (stereo unspecified)
inactive: [1] -5.65% | [2] 5.6% | [3] -23.9% | [4] -18.1% | [5] 11.7% | [6] -10.8%

Cc1ccc(Sc2cccc3c2C(=O)c2c(Sc4ccc(C)cc4)cccc2C3=O)cc1
inactive: [1] -18.9% | [2] 9.05% | [3] -24.5% | [4] -12.4% | [5] -2.7% | [6] -11.3%

CCCC(O)C(C)[N+](=O)[O-] (stereo unspecified)
inactive: [1] 7.25% | [2] 4.5% | [3] -0.65% | [4] 4.75% | [5] 4.2% | [6] 0.6%

COC(=O)[C@H]1C=C[C@H](OC2OC(COC(C)=O)C(OC(C)=O)C(OC(C)=O)C2OC(C)=O)n2c(=O)n(-c3ccccc3)c(=O)n21 (stereo partly specified)
inactive: [1] 8.3% | [2] 14% | [3] -1.25% | [4] 5.5% | [5] 15.8% | [6] -48%

ClC1CC2CC1C1COCC21 (stereo unspecified)
inactive: [1] 8.9% | [2] -5.35% | [3] -3.85% | [4] -16.2% | [5] -12.6% | [6] -8.9%

CN(C)C(=S)SCCC(=O)O
inactive: [1] 3.05% | [2] -4.3% | [3] 6.05% | [4] 8.5% | [5] -2.65% | [6] -8.2%

BrC1=CCC23CC=C(Br)[C@H]4CC2(COC3)C[C@@H]1O4 (stereo partly specified)
inactive: [1] 25.2% | [2] -0.55% | [3] 0.6% | [4] -0.05% | [5] -19.4% | [6] -9.75%

O=c1[nH]c2cc([N+](=O)[O-])ccc2nc1/C(=N/Nc1ccccc1)C(O)c1ccc(Cl)cc1Cl (stereo unspecified)
inactive: [1] 41% | [2] 3.6% | [3] -11.6% | [4] -20.2% | [5] -7.3% | [6] 34.7%

Cc1ccc(S(=O)(=O)N2c3ccccc3[C@H]3CCC=C[C@H]32)cc1
inactive: [1] -13.2% | [2] 17.8% | [3] -19.4% | [4] -20.6% | [5] 30.6% | [6] -15.4%

C#CCOCCCC(=O)O
inactive: [1] 6.95% | [2] -8.2% | [3] 0.6% | [4] 0.3% | [5] 16.2% | [6] 11.7%

Nc1nnc2cc(Br)ccc2n1
inactive: [1] -6% | [2] -2.55% | [3] 17.7% | [4] 14.2% | [5] 19.5% | [6] 4.45%

CCN(CC)C1Oc2cc3c(cc2C(c2cccc(OC)c2OC)C1C)OCO3 (stereo unspecified)
inactive: [1] 28.4% | [2] 28.8% | [3] 46.5% | [4] 41.7% | [5] 41.9% | [6] 63.3%

N[C@@H]1c2c(Br)sc(N3CCOCC3)c2C(=O)[C@@H]1O
inactive: [1] 10.8% | [2] -10.4% | [3] 4.1% | [4] -18.6% | [5] 5.4% | [6] -31.6%

N#Cc1ccc(-n2cccc2)cc1
inactive: [1] -1.8% | [2] -1.6% | [3] 7.35% | [4] -26.8% | [5] -6.2% | [6] -4.5%

CN1N=C(c2ccccc2O)/C(=C/c2c(-c3ccccc3O)[nH]n(C)c2=O)C1=O
inactive: [1] 6.85% | [2] -0.55% | [3] -6.1% | [4] 0.75% | [5] 4.6% | [6] 31.9%

CC(=O)OCCC(=O)Nc1cc([N+](=O)[O-])ccc1OCc1ccccc1
inactive: [1] 7.05% | [2] 1.6% | [3] -6.45% | [4] -3.8% | [5] 3.65% | [6] -16%

Nc1ccc(F)cc1C(F)(F)F
inactive: [1] 6.65% | [2] -45% | [3] -4.55% | [4] -7.75% | [5] -8.05% | [6] 23%

COc1cc([C@@H]2c3cc4c(cc3[C@@H](Nc3ccccc3C(=O)c3ccccc3)[C@H]3COC(=O)[C@H]23)OCO4)cc(OC)c1OC
inactive: [1] 9.35% | [2] 9.95% | [3] -18.5% | [4] 13.2% | [5] 1.05% | [6] -34.5%

CCC(O)CN(C)C (stereo unspecified)
inactive: [1] 8% | [2] -4.6% | [3] 6.65% | [4] -13.4% | [5] 0.85% | [6] 3.45%

Cc1nc2ccc(Cl)cc2c2c1CCS2
inactive: [1] -19.1% | [2] -17.3% | [3] -2.8% | [4] -18.1% | [5] -23.1% | [6] -51.4%

Cc1cc([N+](=O)[O-])ccc1N=Nc1ccc([N+](=O)[O-])cc1C
inactive: [1] -0.6% | [2] -1.9% | [3] 1.2% | [4] -49.1% | [5] 5.4% | [6] -8.65%
